Measured values as given in PubChem BioAssay AID1159580 (chemical genetic matrix, 2015).
Hit rate of the full screen: of about 5,500 compounds, about 2,000 (36%) were called active. Inconclusive results (about 18%) are left out. Cut-off read from the data, not from the text of the source: active = normalized growth mostly below about 0.91 (no sharp cut-off); inconclusive = no clear call, values can overlap the other calls; inactive = mostly above about 0.92. Some of the results follow.

Assay: chemical genetic growth profiling, strain panel (AID 1159580);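 note: tested at 20 µM; growth read once vehicle control cultures reached saturation at 30 °C; 1 = growth at the plate median or of vehicle wells; lower values mean less growth of the strain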
Settings: growth OD

Measured: normalized growth

O=c1oc2ccccc2c(O)c1Cc1c(O)c2ccccc2oc1=O
active: S. cerevisiae deletion strains, locus YKL085W, strain MDH1 (second series), stronger effect = lower value 0.923 | S. cerevisiae deletion strains, locus YKL085W, strain MDH1, stronger effect = lower value 0.923
inactive: S. cerevisiae deletion strains, locus YJR066W, strain TOR1, stronger effect = lower value 0.859 | S. cerevisiae deletion strains, locus YKL009W, strain mrt4, stronger effect = lower value 0.944 | S. cerevisiae deletion strains, locus YKL068W, stronger effect = lower value 0.959 | S. cerevisiae deletion strains, locus YKL160W, strain elf1, stronger effect = lower value 1.01 | S. cerevisiae deletion strains, locus YKR001C, strain vps1, stronger effect = lower value 0.962 | S. cerevisiae deletion strains, locus YKR026C, strain gcn3, stronger effect = lower value 1.02 | S. cerevisiae deletion strains, locus YKR091W, strain srl3, stronger effect = lower value 0.999 | S. cerevisiae deletion strains, locus YLL001W, strain dnm1, stronger effect = lower value 1.03 | S. cerevisiae deletion strains, locus YLL026W, stronger effect = lower value 0.996 | S. cerevisiae deletion strains, locus YLL041C, strain sdh2, stronger effect = lower value 0.987 | S. cerevisiae deletion strains, locus YLR027C, strain aat2, stronger effect = lower value 0.992 | S. cerevisiae deletion strains, locus YLR039C, strain RIC1, stronger effect = lower value 1.01 | S. cerevisiae deletion strains, locus YLR058C, strain SHM2, stronger effect = lower value 1 | S. cerevisiae deletion strains, locus YLR102C, strain apc9, stronger effect = lower value 0.964 | S. cerevisiae deletion strains, locus YLR113W, strain HOG1, stronger effect = lower value 0.965 | S. cerevisiae deletion strains, locus YLR221C, strain rsa3, stronger effect = lower value 0.994 | S. cerevisiae deletion strains, locus YLR258W, strain gsy2, stronger effect = lower value 1 | S. cerevisiae deletion strains, locus YLR262C, strain YPT6 (second series), stronger effect = lower value 0.975 | S. cerevisiae deletion strains, locus YLR262C, strain YPT6, stronger effect = lower value 1.01 | S. cerevisiae deletion strains, locus YLR268W, strain sec22, stronger effect = lower value 1 | S. cerevisiae deletion strains, locus YLR320W, strain mms22, stronger effect = lower value 0.989 | S. cerevisiae deletion strains, locus YLR330W, strain CHS5, stronger effect = lower value 0.993 | S. cerevisiae deletion strains, locus YLR342W, strain FKS1 (second series), stronger effect = lower value 1.03 | S. cerevisiae deletion strains, locus YLR342W, strain FKS1, stronger effect = lower value 1 | S. cerevisiae deletion strains, locus YLR357W, strain rsc2, stronger effect = lower value 1.01 | S. cerevisiae deletion strains, locus YLR370C, strain arc18, stronger effect = lower value 1 | S. cerevisiae deletion strains, locus YLR371W, strain rom2, stronger effect = lower value 0.968 | S. cerevisiae deletion strains, locus YLR384C, strain iki3, stronger effect = lower value 1 | S. cerevisiae deletion strains, locus YLR418C, strain cdc73, stronger effect = lower value 0.948 | S. cerevisiae deletion strains, locus YML016C, strain PPZ1, stronger effect = lower value 1 | S. cerevisiae deletion strains, locus YML032C, strain rad52, stronger effect = lower value 0.986 | S. cerevisiae deletion strains, locus YML120C, strain ndi1, stronger effect = lower value 1.02 | S. cerevisiae deletion strains, locus YML124C, strain tub3, stronger effect = lower value 0.961 | S. cerevisiae deletion strains, locus YMR058W, strain fet3, stronger effect = lower value 1 | S. cerevisiae deletion strains, locus YMR078C, strain ctf18, stronger effect = lower value 0.958 | S. cerevisiae deletion strains, locus YMR125W, strain sto1, stronger effect = lower value 1.02 | S. cerevisiae deletion strains, locus YMR129W, stronger effect = lower value 1.01 | S. cerevisiae deletion strains, locus YMR205C, strain PFK2, stronger effect = lower value 1 | S. cerevisiae deletion strains, locus YMR223W, strain ubp8, stronger effect = lower value 0.953 | S. cerevisiae deletion strains, locus YMR231W, strain pep5, stronger effect = lower value 1 | S. cerevisiae deletion strains, locus YMR307W, strain GAS1, stronger effect = lower value 0.947 | S. cerevisiae deletion strains, locus YNL067W, strain RPL9B, stronger effect = lower value 0.987 | S. cerevisiae deletion strains, locus YNL071W, strain lat1, stronger effect = lower value 1.02 | S. cerevisiae deletion strains, locus YNL128W, strain TEP1, stronger effect = lower value 0.998 | S. cerevisiae deletion strains, locus YNL153C, strain GIM3, stronger effect = lower value 1 | S. cerevisiae deletion strains, locus YNL183C, strain NPR1, stronger effect = lower value 0.949 | S. cerevisiae deletion strains, locus YNL209W, strain ssb2, stronger effect = lower value 0.999 | S. cerevisiae deletion strains, locus YNL233W, strain BNI4, stronger effect = lower value 1 | S. cerevisiae deletion strains, locus YNL248C, strain rpa49, stronger effect = lower value 1.05 | S. cerevisiae deletion strains, locus YNL250W, strain rad50, stronger effect = lower value 0.958 | S. cerevisiae deletion strains, locus YNL271C, strain bni1, stronger effect = lower value 0.942 | S. cerevisiae deletion strains, locus YNL298W, strain CLA4, stronger effect = lower value 0.932 | S. cerevisiae deletion strains, locus YNL307C, strain MCK1, stronger effect = lower value 0.973 | S. cerevisiae deletion strains, locus YNL322C, strain KRE1 (second series), stronger effect = lower value 0.98 | S. cerevisiae deletion strains, locus YNL322C, strain KRE1, stronger effect = lower value 0.987 | S. cerevisiae deletion strains, locus YNR049C, strain mso1, stronger effect = lower value 0.996 | S. cerevisiae deletion strains, locus YNR052C, strain pop2, stronger effect = lower value 0.97 | S. cerevisiae deletion strains, locus YOL012C, strain htz1 1.21 | S. cerevisiae deletion strains, locus YOL147C, strain pex11, stronger effect = lower value 0.961 | S. cerevisiae deletion strains, locus YOR001W, strain rrp6, stronger effect = lower value 0.997 | S. cerevisiae deletion strains, locus YOR061W, strain CKA2, stronger effect = lower value 1 | S. cerevisiae deletion strains, locus YOR069W, strain VPS5, stronger effect = lower value 0.99 | S. cerevisiae deletion strains, locus YOR070C, strain gyp1, stronger effect = lower value 1 | S. cerevisiae deletion strains, locus YOR080W, strain dia2, stronger effect = lower value 1 | S. cerevisiae deletion strains, locus YOR083W, strain WHI5, stronger effect = lower value 0.968 | S. cerevisiae deletion strains, locus YOR106W, strain vam3, stronger effect = lower value 1.04 | S. cerevisiae deletion strains, locus YOR136W, strain idh2, stronger effect = lower value 0.988 | S. cerevisiae deletion strains, locus YOR144C, strain elg1, stronger effect = lower value 0.968 | S. cerevisiae deletion strains, locus YOR184W, strain ser1, stronger effect = lower value 0.978 | S. cerevisiae deletion strains, locus YOR231W, strain MKK1, stronger effect = lower value 0.954 | S. cerevisiae deletion strains, locus YOR265W, strain rbl2, stronger effect = lower value 1 | S. cerevisiae deletion strains, locus YOR270C, strain vph1, stronger effect = lower value 1.06 | S. cerevisiae deletion strains, locus YOR290C, strain snf2, stronger effect = lower value 1.01 | S. cerevisiae deletion strains, locus YOR316C, strain cot1, stronger effect = lower value 0.968 | S. cerevisiae deletion strains, locus YPL051W, strain arl3, stronger effect = lower value 1 | S. cerevisiae deletion strains, locus YPL078C, strain atp4, stronger effect = lower value 1.02 | S. cerevisiae deletion strains, locus YPL106C, strain sse1, stronger effect = lower value 0.952 | S. cerevisiae deletion strains, locus YPL240C, strain hsp82, stronger effect = lower value 0.997 | S. cerevisiae deletion strains, locus YPL241C, strain CIN2, stronger effect = lower value 0.987 | S. cerevisiae deletion strains, locus YPL256C, strain CLN2, stronger effect = lower value 0.914 | S. cerevisiae deletion strains, locus YPR119W, strain clb2, stronger effect = lower value 0.966 | S. cerevisiae deletion strains, locus YPR141C, strain kar3, stronger effect = lower value 0.948 | S. cerevisiae deletion strains, locus YPR163C, strain tif3, stronger effect = lower value 0.958 | S. cerevisiae deletion strains, locus YPR167C, strain met16, stronger effect = lower value 0.958 | S. cerevisiae deletion strains, strain wtn01, stronger effect = lower value 0.978 | S. cerevisiae strains, strain wild type, stronger effect = lower value 0.998
